Measurements taken from PubChem BioAssay (NCI).
Compounds without any hit were thinned out: in the full panel of roughly 83,000, 20% have a hit.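 In brief: 96-well plates, 48 h treatment, single concentration, percent growth endpoint.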 Unmarked numbers belong to inactive results. The source made the active and inactive calls. How the source made its calls: active means growth percent below 10; inactive means the rest.

Test system: MDA-MB-468 breast
Experiment: NCI-60 one-dose screen, 48 h (100 = growth as untreated, 0 = no growth, -100 = all killed)
Details: 10 µM unless noted

Question: COc1cc(C)cc2oc3oc(=O)c(-c4nc5ccccc5s4)cc3c(=O)c12 was tested. Which growth did it give?
Answer: 104%

Question: With COc1ccc(-c2nc(N/N=C/c3cccc(Br)c3)nc(N3CCOCC3)c2C#N)cc1 as the compound, how does the growth read?
Answer: 73.4%

Question: For O=[N+]([O-])c1ccc(NS(=O)(=O)c2ccccc2)c2ccccc12, which growth is on record?
Answer: 17%

Question: For C=CCSc1nnc(COc2ccc3c(C)c(Cc4ccccc4)c(=O)oc3c2C)o1, which growth is on record?
Answer: 113%

Question: For Cc1ccc(C(=O)N(CCCN)[C@@H](c2nc3cc(Cl)ccc3c(=O)n2Cc2ccccc2)C(C)C)cc1, which growth is on record?
Answer: -84.4% (active)

Question: With CC(C)(C)n1cc(-c2ccnc(NCCNS(=O)(=O)c3ccc(Cl)cc3)c2)c(-c2cccc(O)c2)n1 as the compound, how does the growth read?
Answer: 32.6%

Question: Clc1ccc(Cl)c(N=Cc2ccc3c(c2)OCO3)c1 was tested. Which growth did it give?
Answer: 113%

Question: C=CCn1c(SCC(=O)Nc2ccc(C(=O)/C=C/c3ccc(OC)cc3)cc2)nnc1-c1ccccc1 was tested. Which growth did it give?
Answer: 93.9%

Question: Which growth does the source give for Fc1ccc(-c2cc3nc(C(Cl)Cl)nc(-c4cccs4)n3n2)cc1 here?
Answer: -46.8% (active)

Question: With CN(C)c1ccc2c(c1)OC(N)=C(C#N)C2c1ccc2c(c1)CCO2 (centres undefined) as the compound, how does the growth read?
Answer: 18.3%

Question: Cn1cc(-c2noc(-c3cn(C)c4ncc(F)cc34)n2)c2ccccc21 was tested. Which growth did it give?
Answer: 36.2%

Question: For C(=C(\C1=NCCN1)n1cnc2ccccc21)/c1cccc2ccccc12, which growth is on record?
Answer: 80.6%

Question: Which growth does the source give for CCN1C(=O)C(C)C=C(C)C=C1C (centres undefined) here?
Answer: 110%

Question: For Cc1cc(N2CCOCC2)nc(N(CCCNc2ccnc3cc(Cl)ccc23)Cc2ccco2)n1, which growth is on record?
Answer: 21.7%
